TROY signal inh = inhibitors of TROY-driven NF-kB signaling, primary screen, Q293 LMP1-TROYcd cells, NF-kB luciferase, uHTS; inhibition, % at 10 µM; Q293 LMP1-TROYcd NF-kB luciferase reporter, 4 h; actives 0.98% (n = 360,000); AID 1347056, 2019;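 active means compounds whose plate-normalised and pattern-corrected inhibition of the luciferase reporter signal at the single screening dose is 50% or more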
TWEAK Fn14 block = inhibitors of TWEAK-Fn14 signaling, primary screen, luciferase reporter cells, uHTS; actives 2% (n = 360,000); TWEAK-stimulated Fn14 reporter cells, luciferase luminescence, 8 h; AID 1159606, 2016; inhibition, % at 10 µM; in the data active means inhibition above about 50%
PAX8 inh HTS = inhibitors of PAX8-driven TPO luciferase reporter, primary screen, RMG-I cells, single concentration | actives 1.2% (n = 360,000) | inhibition, % at 12.6 µM | SteadyGlo, 24 h;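 active means mean replicate inhibition at least 60% with every replicate also reaching 60%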;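 further: luciferase light reporting Pax8 driven TPO promoter activity; plate controls were median of neutral control wells for no effect and mitoxantrone controls for full effect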
EWS-Fli block = EWS/Fli-driven NR0B1 reporter inhibitors, primary screen, A673 cells, NR0B1 luciferase, luminescence, MLPCN library. viability-normalised. inhibition, % at 12.6 µM. actives 0.67% (n = 350,000);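 active means mean inhibition of at least 50% after viability correction, with every replicate also passing that limit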;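 further: firefly luciferase signal divided by Alamar Blue viability fluorescence both relative to DMSO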
LGR2 antag = inhibitors of bursicon-induced LGR2 CRE-luciferase signal, primary screen, cell-based, HEK293, CRE-luciferase reporter, bursicon stimulation; Drosophila bursicon receptor LGR2 (rickets); bursicon-stimulated, 4 h; inhibition, % at 9.99 µM; actives 0.35% (n = 380,000);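 active means drop in luminescence signal, shown as inhibition above about 50% in the replicate tests, limit read from the data, passing the limit was not always enough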;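 further: agonist challenge used bursicon conditioned medium at about half maximal strength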
Numbers without * were called inactive; u = inconclusive; x = no result given; ! = not active in a repeat. Hits are enriched below; roughly 2.8% of the tested compounds scored in any of these assays.

SMILES	TROY signal inh	TWEAK Fn14 block	PAX8 inh HTS	EWS-Fli block	LGR2 antag
Cc1ccc(S(=O)(=O)N2CCOCC2)cc1NC(=O)c1cc2c(s1)CCC2	16	15	x	x	x
S=c1nc[nH]c2nc[nH]c12	7	-15	75*!	36	-25
CO[C@H]1CN(C)C(=O)c2cc(NS(=O)(=O)c3ccc(Oc4ccccc4)cc3)ccc2OC[C@H](C)NC[C@H]1C	x	x	28	8	22
Cc1[nH]nc(NCCO)c1[N+](=O)[O-]	-1	10	-23	-3	13
CCNC(=O)C[C@H]1CC[C@H]2[C@@H](COC[C@H](O)CN2C(=O)C2CC2)O1	x	x	-14	1	-9
N#C[C@@H]1[C@H](c2ccc(C#Cc3cccc(F)c3)cc2)[C@@H](CO)N1C(=O)C1CC1	x	x	9	u	54*
CC(C)c1ccc(C2NC(=O)NC3=C2CCc2ccccc23)cc1 (stereo unspecified)	55*	76*	x	x	x
O=C(N/N=C/c1cc(O)ccc1Br)c1cccnc1	11	-19	72*	10	7
COc1ccc(C[C@H](N)C(=O)N[C@H]2[C@@H](O)[C@H](n3cnc4c(N(C)C)ncnc43)O[C@@H]2CO)cc1	3	93*	117*	6	7
C[C@H](CO)N1C[C@H](C)[C@H](CN(C)Cc2ccccc2)OCCCC[C@H](C)Oc2ccc(NS(=O)(=O)c3ccc(Cl)cc3)cc2C1=O	x	x	66*	9	11
CN1c2ccc(Br)cc2[C@H]2[C@H](CCN2C(=O)c2ccc(F)cc2)[C@H]1CO	x	x	13	0	-44
CCCS(=O)(=O)c1cnc(C2COc3ccccc3O2)nc1N (stereo unspecified)	81*	102*	60	86*	95*
COc1ccccc1NC(=O)N1[C@H](CO)[C@H](c2ccccc2)[C@@H]1C#N	x	x	-11	8	-12
Cc1ccc(/C=[N+](\[O-])c2ccc(N(C)C)cc2)c2nsnc12	19	57*	16	-24	-63
O=C(CN1C(=O)C2C3C=CC(C3)C2C1=O)Nc1nc2ccccc2[nH]1 (stereo unspecified)	x	73*	x	x	4
Cc1ccc(S(=O)(=O)NCC[C@@H]2CC[C@@H](NC(=O)C3CCOCC3)[C@@H](CO)O2)cc1	x	x	-8	-5	1
CN(C)c1ccc(/C=N/n2ncc3ccccc32)cc1	23	54*	x	x	x
Cc1nc(Oc2ccc(S(=O)(=O)N3CCOCC3)cc2Cl)c2c3c(sc2n1)CCCC3	29	60*	-8	x	10
CCC1(O)C(=O)OCc2c1cc1n(c2=O)Cc2cc3cc(O)ccc3nc2-1 (stereo unspecified)	76*	70*	x	56*	95*
COc1ccc(-n2ncc3c(N4CCN(c5cccc(C)c5C)CC4)ncnc32)cc1	8	-83	0	-2	-15
O=C(CC(C(=O)c1ccccc1)c1ccccc1)c1ccccc1 (stereo unspecified)	-11	13	x	-5	-25
N#Cc1ccccc1Cn1cc(/C=C/[N+](=O)[O-])c2ccccc21	24	50	-7	15	69*
Cc1noc(C)c1NC(=O)NCC[C@@H]1CC[C@@H](NC(=O)Nc2cccc(Cl)c2)[C@@H](CO)O1	x	x	-10	5	8
CCOC(=O)c1cnc2ccc(C)cc2c1Nc1ccc(N2CCOCC2)cc1	25	56*	60	x	x
COc1ccccc1N(Cc1ccccc1)S(=O)(=O)c1cccc(C(=O)Nc2cc(C)ccn2)c1	55*	66*	17	x	55*
SMILES	TROY signal inh	TWEAK Fn14 block	PAX8 inh HTS	EWS-Fli block	LGR2 antag
C[C@@H]1CCCCO[C@@H](CN(C)C(=O)C2CCCCC2)[C@H](C)CN([C@H](C)CO)C(=O)c2cc(NC(=O)Nc3ccc(F)cc3)ccc2O1	x	x	86*	17	-17
O=C(CSc1nnc(-c2ccncc2)o1)Nc1cc(F)ccc1F	-20	-11	-173	-61	-24
C[C@@H]1CN([C@@H](C)CO)C(=O)c2cc(NS(=O)(=O)c3cn(C)cn3)ccc2O[C@@H](C)CCCCO[C@@H]1CN(C)C(=O)C1CCCCC1	x	x	-10	-12	2
COC(=O)C[C@@H]1CC[C@@H](NC(=O)Nc2ccc(C(F)(F)F)cc2)[C@H](CO)O1	x	x	16	-32	-1
C[C@@H]1CN([C@H](C)CO)C(=O)c2cc(NC(=O)Nc3ccccc3)ccc2O[C@@H]1CN(C)S(=O)(=O)c1ccc(F)cc1	x	x	x	-10	-27
CCOC(=O)c1sc(=S)n(C)c1NC(=O)c1ccccc1Cl	-1	3	76*	-2	-3
CCN(CC)c1ccc(-c2nnc(SCC(=O)Nc3ccccc3C#N)n2-c2ccccc2)cc1	x	75*	x	x	x
C[C@@H]1CN([C@H](C)CO)C(=O)Cc2cc(NC(=O)Nc3ccc(C(F)(F)F)cc3)ccc2O[C@@H]1CN(C)S(=O)(=O)c1ccc(Cl)cc1	x	x	x	-7	-18
CCc1nnc(NC(=O)CCS(=O)(=O)c2ccccc2)s1	-19	10	9	-29	4
O=C(C[C@H]1C[C@@H]2c3cc(NC(=O)C4CCC4)ccc3O[C@@H]2[C@H](CO)O1)NCCc1ccccc1	x	x	6	3	3
OC[C@@H]1[C@@H](c2ccccc2)C2(CN(CC3CC3)C2)N1Cc1ccc(F)cc1	x	x	1	6	13
C[C@H](O)C#Cc1ccc2c(c1)O[C@H](CN(C)Cc1ccccn1)[C@@H](C)CN([C@H](C)CO)S2(=O)=O	x	x	x	-2	-3
NC(=O)NC(=O)COC(=O)CCCSc1nc2ccccc2s1	39	61*	32	29	-5
COc1ccc2c(c1)OC/C(=C/c1cccs1)C2=O	-48	14	112*	-26	9
O=C(NC1=NCCS1)c1cc2ccccc2o1	20	82*	13	x	x
COc1cccc2c1C(=O)c1c(O)c3c(c(O)c1C2=O)C[C@](O)(C(C)=O)C[C@H]3O[C@@H]1C[C@@H](N)[C@@H](O)[C@@H](C)O1	77*	97*	112*	45	1
O=C(NC1CCCCC1)[C@@H]1[C@@H](CO)[C@@H]2Cn3c(cccc3=O)[C@H]1N2CC1CCCCC1	x	x	x	-11	-26
COc1cc(/C=C2\N=C(c3ccccc3)NNC2=O)cc(OC)c1OC	19	-11	44	56*	10
CO[C@@H]1CC[C@@H]2CCN(C)C(=O)[C@@H](C)N(C)C(=O)c3cc(C#N)ccc3OC[C@H]1O2	x	x	10	4	-11
O=S(=O)(Nc1ccc(C(O)(C(F)(F)F)C(F)(F)F)cc1)c1ccc(Cl)c2nonc12	10	76*	x	x	x
O=C(Nc1cc(F)ccc1F)N[C@@H]1CC[C@H](CCNC(=O)c2cnccn2)O[C@H]1CO	x	x	-3	3	-20
CCN1C(=O)CC(c2ccccc2)N(C2CCCC2)c2nc(Nc3ccc(C(=O)NC4CCN(C)CC4)cc3OC)ncc21 (stereo unspecified)	-14	0	x	x	x
CCS(=O)(=O)NCC[C@H]1CC[C@H](NC(=O)C2CCCCC2)[C@@H](CO)O1	x	x	x	x	9
O=C(N[C@@H]1CC[C@@H](CCNS(=O)(=O)Cc2ccccc2)O[C@@H]1CO)c1cnccn1	x	x	4	-6	-7
CCCNC(=O)N1C[C@@H](O)COC[C@@H]2O[C@@H](CC(=O)N3CCCCC3)CC[C@H]21	x	x	-3	3	29
COc1ccccc1-c1ccc2n(c1=O)C[C@H]1[C@H](CO)[C@@H](C(=O)NCCCN(C)C)N(C(C)=O)[C@@H]21	x	x	5	-1	5
Cc1ccc(NC(=O)Nc2nnc(-c3ccncc3)s2)cc1C	36	82*	-42	-35	u
CN(NS(=O)(=O)c1ccc(Br)cc1)c1nc(C(F)(F)F)nc2ccccc12	58*	18	-4	10	8
